From PubChem
Most compounds without a hit are left out; they make up all but 7.6% or so of the library.
Cy5 interf NS3h = enhances or quenches Cy5 fluorescence in NS3h assay | Cy5-dT15 DNA with NS3h, fluorescence interference; actives lie on both sides; signal over control mean, under 1 quenches | fluorescence interference ratio at 100 µM | 16,000 tested, 6% active;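 active = compound fluorescence over control fluorescence at most 0.8, a quencher, or at least a set upper limit, an enhancer; inactive = ratio between 0.8 and the set upper limit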
NS3h inh CB = hepatitis C NS3 helicase inhibition, primary screen. NS3h Cy5-dT15 DNA binding, fluorescence polarization. inhibition, % at 100 µM. 16,000 tested, 1.6% active;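 active = inhibition above the average over every tested compound plus 3 SD, cut at about 40% in these data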
Hits are given with their value; – = inactive.

SMILES	Cy5 interf NS3h	NS3h inh CB
N#C/C(=C\c1ccc(-c2ccc(Cl)cc2)o1)C(=O)Nc1cccc2ncccc12	0.547	–
CCOc1ccc(NC2(c3ccccc3)C(=O)c3ccccc3C2=O)cc1	–	–
CCOc1ccc(NC(=O)/C=C/c2cc(Br)cs2)cc1	–	–
Cc1ccc(NC(=O)c2cc3ccccc3cc2O)c(C)c1	0.77	–
COc1ccccc1NC(=NS(=O)(=O)c1ccccc1)c1ccccc1	–	–
CCOc1cc(OCC)cc(C(=O)Nc2ccc(Cl)cc2)c1	–	–
Cc1ccc(C(=O)COc2cc(OCC(=O)c3ccc(C)cc3)c3c(C)cc(=O)oc3c2)cc1	0.66	–
Cc1ccc(NC(=O)C2C3CC/C=C\CCC32)cc1 (stereo not drawn)	–	–
C=CCN1C(=O)/C(=C\c2ccc(C=O)cc2)SC1=S	–	–
O=C1C2=C(Nc3[nH]n(-c4ccccc4)c(=O)c3C2c2ccccc2)c2ccccc21 (stereo not drawn)	0.76	–
Cc1ccccc1CNC(=O)CN(c1ccc(Oc2ccccc2)cc1)S(C)(=O)=O	–	–
C=CCNC(=S)NC(=O)/C=C/c1ccco1	–	–
CN1C(=O)C(=Cc2ccc(O)c([N+](=O)[O-])c2)C(=O)N(C)C1=O	–	–
CSc1ccc(S(=O)(=O)N(CC(=O)Nc2ccc(C)cc2C)c2ccc(C)cc2)cc1	–	–
Cc1cccc(Cl)c1NC(=O)C1CC(=O)N(c2ccc(Br)cc2)C1 (stereo not drawn)	–	–
Cc1ccc(S(=O)(=O)N2CCC(O)CC2C)cc1 (stereo not drawn)	0.738	–
Cc1ccc(C)c(N2C(=O)C3C4C=CC(C5CC45)C3C2=O)c1 (stereo not drawn)	–	–
O=C(N(c1cccc2ccccc12)C1C=CS(=O)(=O)C1)C(F)(F)F (stereo not drawn)	–	–
COc1ccc(C2C(=C(O)c3ccc(C)cc3)C(=O)C(=O)N2c2ncc(S(=O)(=O)c3ccc([N+](=O)[O-])cc3)s2)cc1 (stereo not drawn)	–	–
O=C(Nc1c(C(=O)N2CCOCC2)cnn1-c1ccccc1)c1ccccc1	–	–
O=C1NC(=O)N(c2ccc(I)cc2)C(=O)/C1=C\C=C\c1ccco1	0.77	–
O=C(Nc1ccc(NC(=O)c2cc([N+](=O)[O-])ccc2Cl)cc1)c1ccc(Br)cc1	0.54	–
COCCOC(=O)c1c(C)oc2ccc(OCc3ccc(F)cc3)cc12	–	–
CC(C)CC(NC(c1ccccc1)(c1ccccc1)c1ccccc1)C(=O)O (stereo not drawn)	0.578	–
Cc1ccc(/C(N)=N\OC(=O)c2ccc([N+](=O)[O-])cc2)cc1	–	–
SMILES	Cy5 interf NS3h	NS3h inh CB
CN1C(=O)C(=Cc2ccccc2OCc2ccc([N+](=O)[O-])cc2)C(=O)N(C)C1=O	0.58	–
N#C/C(=C(/O)c1ccc(Cl)c([N+](=O)[O-])c1)c1nc2ccccc2s1	–	–
O=C(N/C(=C/c1ccc(Br)cc1)C(=O)N1CCCCC1)c1ccccc1	–	–
NC(=O)N=Nc1c(O)[nH]c2ccccc12	–	–
CC1CC/C(=C\C=C\N(C)C)C(=O)/C1=C/C=C/N(C)C (stereo not drawn)	0.724	–
Cc1ccc(C(O)=C2C(=O)C(=O)N(CCCC(=O)O)C2c2ccc(Br)cc2)cc1 (stereo not drawn)	1.2	–
O=c1c2c(nc3cc(-c4cccc(F)c4)[nH]n13)CCCC2	–	–
COC(=O)COc1ccc(/C=C2/C(=O)N(c3ccccc3)N=C2C)cc1	–	–
O=C1OC2C=CC(Br)=CC2C=C1C(=O)N1CCSC1c1ccc2c3c(cccc13)CC2 (stereo not drawn)	–	–
O=C(Nc1ccccc1)c1ccc(-c2ccccc2)cc1	1.23	–
CCOC(=O)c1sc(NC(=O)c2cc3n(n2)C(C(F)(F)F)CC(c2ccc4c(c2)OCO4)N3)c(C(=O)OCC)c1C (stereo not drawn)	–	–
CCC(C(=O)Nc1ccc(C)cc1)c1ccccc1 (stereo not drawn)	1.3	–
C=CCN1C(=O)/C(=C/c2ccccc2OCc2ccccc2Cl)SC1=S	0.65	–
O=C(Nc1ccc(F)c([N+](=O)[O-])c1)c1cccc(Cl)c1Cl	–	–
CCC(=O)Nc1nc(C)c(-c2csc(Nc3cc(C)ccn3)n2)s1	–	–
CC(=O)Nc1cccc(C(=O)/C=C/c2ccc(/C=C/C(=O)c3cccc(NC(C)=O)c3)cc2)c1	–	–
O=C(CC1S/C(=N/N=C\C=C\c2ccccc2)NC1=O)Nc1ccc(Cl)cc1 (stereo not drawn)	–	–
C=C(C)c1cccc(C(C)(C)NC(=O)N2CCN(C/C=C/c3ccccc3)CC2)c1	0.654	–
COC(=O)C1=C(N)Oc2n[nH]c(C)c2C1c1ccc(Br)cc1 (stereo not drawn)	–	–
N#Cc1c(-c2cc(Br)cs2)c2c(=O)[nH]c(=O)[nH]c2[nH]c1=O	1.21	–
CC(=O)C1(Nc2ccccc2)CC(C)=NN1C(=O)c1ccccc1 (stereo not drawn)	–	–
CCOc1ccccc1NC(=O)CN(c1cccc([N+](=O)[O-])c1)S(=O)(=O)c1ccccc1	–	–
O=C(O)CN1C(=O)/C(=C/c2ccccc2OCc2ccc([N+](=O)[O-])cc2)SC1=S	–	–
O=C(Nc1ccc(Cl)cc1)Nc1nnc(-c2cccc(F)c2)s1	–	–
CN(C)/C=N\n1cnc2scc(-c3ccc(Cl)cc3)c2c1=O	–	–
COc1ccc(CN2CCN(S(C)(=O)=O)CC2)c(OC)c1	0.695	–
O=C(O/C(=C/c1nccn1Cc1ccc(Cl)cc1)c1ccccc1)c1ccccc1	1.2	–
